Assay results as given in the supplement of paper PMC10503962.

Tested on: Trichuris muris adult worms
Assay: mean motility score (Paragon pixel variance) of adult worms (arbitrary units); higher = more motile worms, i.e. less anthelmintic effect; extreme values may be limits of the assay
Settings: 100 µM; 24 h
Procedure, shortened: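 Single adult Trichuris muris worms, collected from infected NOD SCID mice, were placed in 96-well plates with 100 μL RPMI-1640 plus antibiotics and drug at 100 μM (1% v/v DMSO), then kept at 37°C and 5% CO2 for 24 h. Plates were filmed on an automated phenotyping platform (200 frames, 100 ms apart). Motility score came from Paragon pixel-variance analysis, averaged across replicate wells. Each drug had three worms in three wells, run on three separate occasions, with vehicle and positive controls.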

SMILES | mean motility score
COc1cc(C(C)=O)ccc1OCCCN1CCC(c2noc3cc(F)ccc23)CC1 [iloperidone] | 1950
CC(C)(C(=O)c1cccnc1)c1cccnc1 [metyrapone] | 3950
CCCCOc1ccc(C(=O)CCN2CCCCC2)cc1.Cl [dyclonine hydrochloride] | 3270
CCc1ccc(CCOc2ccc(CC3SC(=O)NC3=O)cc2)nc1 (stereo not drawn) [pioglitazone] | 0
CCN1CC(CCN2CCOCC2)C(c2ccccc2)(c2ccccc2)C1=O.Cl (stereo not drawn) [doxapram hydrochloride] | 1820
CN(C)CC/C=C1/c2ccccc2Sc2ccc(Cl)cc21 [chlorprothixene] | 5
COc1cc2nc(N(C)CCCNC(=O)C3CCCO3)nc(N)c2cc1OC (stereo not drawn) [alfuzosin] | 2420
COc1ccc(-c2ccc3cc(C(=O)O)ccc3c2)cc1C12CC3CC(CC(C3)C1)C2 [adapalene] | 3410
Cc1ccc(S(=O)(=O)O)cc1.Clc1cccc(Cl)c1NC1=NCCN1 [clonidine p-toluenesulfonic acid] | 3620
CC(C)N=c1cc2n(-c3ccc(Cl)cc3)c3ccccc3nc-2cc1Nc1ccc(Cl)cc1 [clofazimine] | 3290
Cc1cc(C2CCCCC2)n(O)c(=O)c1 [ciclopirox] | 3190
O=C(O)c1cc(-c2ccc(F)cc2F)ccc1O [diflunisal] | 1040
COc1cc2ncnc(Nc3ccc(F)c(Cl)c3)c2cc1OCCCN1CCOCC1 [gefitinib] | 1080
COc1cc(N)c(Cl)cc1C(=O)NC1CCN(CCCOc2ccc(F)cc2)CC1OC.O (stereo not drawn) [cisapride monohydrate] | 2840
CNCC[C@H](Oc1cccc2ccccc12)c1cccs1.Cl [duloxetine hydrochloride] | 2.67
CCCc1nc(C(C)(C)O)c(C(=O)OCc2oc(=O)oc2C)n1Cc1ccc(-c2ccccc2-c2nnn[nH]2)cc1 [olmesartan medoxomil] | 3650
Cc1ccc(O)c(-n2nc3ccccc3n2)c1 [drometrizole] | 2400
COC(=O)C1=C(C)NC(C)=C(C(=O)OCCN2CCN(C(c3ccccc3)c3ccccc3)CC2)C1c1cccc([N+](=O)[O-])c1.Cl (stereo not drawn) [manidipine hydrochloride] | 1540
CC(C)NCC(O)COc1cccc2ccccc12.Cl (stereo not drawn) [propranolol hydrochloride] | 4260

SMILES | mean motility score
O=C1CCc2ccc(OCCCCN3CCN(c4cccc(Cl)c4Cl)CC3)cc2N1 [aripiprazole] | 3030
CN(C(=O)CN(CCO)CC(=O)N(C)C(C)(C)Cc1ccccc1)C(C)(C)Cc1ccccc1 [oxethazaine] | 184
CCOC(=O)[C@H](CCc1ccccc1)N[C@@H](C)C(=O)N1CCC[C@H]1C(=O)O [enalapril] | 2120
CCc1nc(N)nc(N)c1-c1ccc(Cl)cc1 [pyrimethamine] | 2930
OCc1ccccc1 [benzyl alcohol] | 2390
CCOC(=O)Nc1ccc2c(c1)N(C(=O)CCN1CCOCC1)c1ccccc1S2.Cl [moricizine hydrochloride] | 5
CCC1(c2ccccc2)C(=O)NCNC1=O [primidone] | 3160
COc1ccc(C(Cl)=C(c2ccc(OC)cc2)c2ccc(OC)cc2)cc1 [chlorotrianisene] | 2530
Cc1cc(CC(=O)[O-])n(C)c1C(=O)c1ccc(Cl)cc1.[Na+] [zomepirac sodium] | 2840
CN(C)C/C=C/C(=O)Nc1cc2c(Nc3ccc(F)c(Cl)c3)ncnc2cc1O[C@H]1CCOC1 [afatinib] | 0
CCCCC/C=C\C/C=C\C/C=C\CCCCC(=O)O [gamolenic acid] | 2970
Cc1ccnc2c1NC(=O)c1cccnc1N2C1CC1 [nevirapine] | 2540
Cc1nc2n(c(=O)c1CCN1CCC(c3noc4cc(F)ccc34)CC1)CCCC2 [risperidone] | 2130
Cc1nc(Nc2ncc(C(=O)Nc3c(C)cccc3Cl)s2)cc(N2CCN(CCO)CC2)n1 [dasatinib] | 1190
Nc1ncnc2c1ncn2[C@@H]1O[C@H](COP(=O)(O)O)[C@@H](O)[C@H]1O [adenosine phosphate] | 4280
OCC(O)CO [glycerin] | 3460
CN1CCN(CC/C=C2/c3ccccc3Sc3ccc(S(=O)(=O)N(C)C)cc32)CC1 [thiothixene] | 1030
NCC[C@H](O)C(=O)N[C@@H]1C[C@H](N)[C@@H](O[C@H]2O[C@H](CN)[C@@H](O)[C@H](O)[C@H]2O)[C@H](O)[C@H]1O[C@H]1O[C@H](CO)[C@@H](O)[C@H](N)[C@H]1O.O=S(=O)(O)O [amikacin sulfate] | 3880
CC(C)c1ccc2oc3nc(N)c(C(=O)O)cc3c(=O)c2c1 [amlexanox] | 1570
